ALDH1A1 inh: qHTS Assay for Inhibitors of Aldehyde Dehydrogenase 1 (ALDH1A1); Potency, µM (top dose mostly 75.3 µM), inactives show at the highest dose activity, negative = inhibition, hits mostly inhibitors; Purified ALDH1A1, NADH fluorescence, propionaldehyde substrate; actives 7.3% (n = 220,000); AID 1030, 2008; active = well fitted inhibition curve with a large enough effect, not every such curve was filed as active; inconclusive = small, poorly fitted or top-dose-only effect, or another doubt; inactive = no such curve, though single readings can be large or run the other way;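 note: potency is the fitted concentration of half-maximal effect; plate controls were no enzyme wells and a reference inhibitor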
Sfp PPTase inh: qHTS Assay for Inhibitors of Bacillus subtilis Sfp phosphopantetheinyl transferase (PPTase); Biochemical Sfp PPTase activity, qHTS; AID 1490, 2009; Potency, µM, inactives show largest response in the series, negative = inhibition, actives largely listed as inhibitors; actives 3.5% (n = 310,000);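 note: the enzyme is Sfp with the accession as filed and its product quenches rhodamine fluorescence; potency is the fitted concentration of half-maximal effect; 0% = enzyme reaction without inhibitor and -100% = no enzyme wells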
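After 15 min at room temperature with compound, 15 nM Sfp received 5 uM rhodamine-CoA plus 12.5 uM BHQ-2-ybbR (50 mM Hepes pH 7.6, 10 mM MgCl2). Rate came from the fluorescence difference over 30 min, ex 525/em 598 nm.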
JMJD2E inh: qHTS Assay for Inhibitors of Human Jumonji Domain Containing 2E (JMJD2E); Lysine-specific demethylase 4E (Homo sapiens), B2RXH2; JMJD2E catalytic domain, FDH-coupled NADH fluorescence (FDH is formaldehyde dehydrogenase); Potency, µM (highest dose often 57.1 µM), for the others: at the highest dose activity change, negative = inhibition, usual class: inhibitors; actives 1.6% (n = 230,000); AID 2147, 2009; active = well fitted inhibition curve with a large enough effect, not every such curve was filed as active; inconclusive = small, poorly fitted or top-dose-only effect, or another doubt; inactive = no such curve, though single readings can be large or run the other way;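 note: potency is the fitted concentration of half-maximal effect; 0% = wells with enzyme and -100% = buffer wells without enzyme; nearly all actives have a fitted effect of over 50% in size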
Target sequence (B2RXH2 1-337 limits assumed): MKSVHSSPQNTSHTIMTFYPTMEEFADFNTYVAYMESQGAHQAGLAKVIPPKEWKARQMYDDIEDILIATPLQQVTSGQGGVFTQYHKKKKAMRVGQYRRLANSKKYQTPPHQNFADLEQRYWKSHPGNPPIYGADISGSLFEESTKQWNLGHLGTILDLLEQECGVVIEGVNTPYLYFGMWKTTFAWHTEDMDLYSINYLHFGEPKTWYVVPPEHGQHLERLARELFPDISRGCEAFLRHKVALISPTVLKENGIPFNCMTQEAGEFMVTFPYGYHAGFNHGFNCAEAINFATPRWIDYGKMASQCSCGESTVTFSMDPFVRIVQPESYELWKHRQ
LMNA splice mod: qHTS Assay for Modulators of Lamin A Splicing; AID 1487, 2009; Potency, µM (doses to about 46.1 µM), for the others: at the top dose ratio change, negative = inhibition, hits mostly inhibitors; actives 0.01% (n = 200,000); HeLa LMNA splicing GFP/RFP minigene ratio, 48 h; active = well fitted inhibition curve with a large enough effect in the signal ratio, with a control signal flat, not every such curve was filed as active; inconclusive = small, poorly fitted or top-dose-only effect, or effect the other way, or a change in a side signal; the % refers to the signal ratio; note: potency is the fitted concentration of half-maximal effect; % is set by controls: 0 for no effect and ±100 for the full control effect
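S3 HeLa cells stably expressing lamin A-EGFP splicing minigene plus DsRed2, 600 cells/well, 48 h compound exposure at 37C. Laser-scanning cytometry; analysed as GFP (500-530 nm)/RFP (575-640 nm) total intensity ratio; 0.5% DMSO vehicle.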
miR-21 act: qHTS Assay for Modulators of miRNAs and/orActivators of miR-21 | 340,000 tested, under 10 active | Potency, µM (titrated, usually from 38.3 µM), for the others: at the highest dose activity change, positive = activation, usual class: activators | AID 2288, 2010 | HeLa miR-21 FLuc reporter, luciferase, 48 h;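 note: % of control where 0% means no effect; miR-21 action dims this reporter so a rising signal means less miR-21 action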
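HeLa miR-21-FLuc reporter line, endogenous miR-21; 2000 cells/well in DMEM/10% FBS; compound titration up to ~40uM final, 48 h, 37 degree Celsius; luciferase detection reagent, 15 min lysis, CCD luminescence.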
G9a block: qHTS Assay for Inhibitors of Histone Lysine Methyltransferase G9a | actives 8.8% (n = 350,000) | G9a H3K9 monomethylation, AlphaScreen, 2 h | Potency, µM (titrated, usually from 102 µM), for the others: at the top dose activity, negative = inhibition, hits mostly inhibitors; note: potency is the fitted concentration of half-maximal effect; % is set by controls: 0 for no effect and ±100 for the full control effect; nearly all actives have a fitted effect of over 75% in size
Target sequence (Q96KQ7 913-1193 limits assumed): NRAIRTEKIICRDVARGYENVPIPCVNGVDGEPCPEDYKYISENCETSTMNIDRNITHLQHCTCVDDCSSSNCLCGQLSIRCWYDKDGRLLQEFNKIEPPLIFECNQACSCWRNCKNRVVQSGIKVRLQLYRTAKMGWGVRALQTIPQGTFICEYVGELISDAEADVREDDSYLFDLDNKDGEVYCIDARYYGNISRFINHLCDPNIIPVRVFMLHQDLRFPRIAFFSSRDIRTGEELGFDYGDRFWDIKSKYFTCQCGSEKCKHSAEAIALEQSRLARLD
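Signal arises when biotinylated H3K9 peptide, once monomethylated, bridges streptavidin donor and antibody-captured acceptor beads. Enzyme at 20 nM was preincubated 15 min with test compounds; peptide 500 nM and SAM 20 uM then reacted for 2 h.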
* hit, by the source's call; [ ] = another dose, or the depositor's remark. Hits are enriched below; roughly 13% of the tested compounds scored in any of these assays. Unless noted, calls come from the whole dose curve; as a rule, active = well fitted curve in the direction sought with a large enough effect; inconclusive = small, poorly fitted or top-dose-only effect, or another doubt; inactive = no such curve, though single readings can be large; an effect the other way counts as inactive or inconclusive.

`COc1ccc(/C=N/NC(=O)C[n+]2ccccc2)c(OC)c1` gave ALDH1A1 inh 8%, Sfp PPTase inh 24%, JMJD2E inh -3%, LMNA splice mod 5%[46 µM], miR-21 act 4% and G9a block -19%.
`Cc1cccc(CNc2ncncc2-c2cccnc2)c1` gave ALDH1A1 inh -6%, Sfp PPTase inh -2%, LMNA splice mod -6% and G9a block -10%[0.501 µM].
CCC(C)[C@H](NC(=O)c1cc2cc(Cl)ccc2n1C)C(=O)N1CCC(C(=O)O)CC1 (stereo not given in full) was read as Sfp PPTase inh 11%, miR-21 act -13% and G9a block -2%.
For CCOC(=O)/C=c1\s/c(=C\c2sccc2C)c(=O)n1CC(=O)NCc1ccc(C)cc1 the results were ALDH1A1 inh 3%, Sfp PPTase inh 19%, JMJD2E inh 4%, LMNA splice mod inconclusive, miR-21 act -1% and G9a block 22%.
Nc1nc(-c2ccccc2)c(CC(=O)O)s1 was read as ALDH1A1 inh -9%[13.5 µM].
For Cc1ccccc1OCC(=O)Nc1ccc(-c2nc3ccccc3o2)cc1 the results were LMNA splice mod 27%[46 µM], miR-21 act -13% and G9a block 4%[59 µM].
Screening CCOc1ccc(NC(=O)CN2CCN(C3CCCCC3)C(=O)C2=O)cc1 returned LMNA splice mod 1%[46 µM], miR-21 act 2% and G9a block -5%[59 µM].
For CC(C)c1ccc(NC(=O)CSc2n[nH]c(=O)n2-c2cccnc2)cc1 the results were Sfp PPTase inh -1%, miR-21 act -1% and G9a block inconclusive.
COc1cccc(/C=N/Nc2nc3ccccc3[nH]2)c1O was read as Sfp PPTase inh -9%, JMJD2E inh 4.5µM* and miR-21 act 15%.
Screening COc1cccc(C(=O)NCc2ccco2)c1 returned Sfp PPTase inh 16%, miR-21 act -13% and G9a block 2%[59 µM].
`CCCCN(C(=O)CSc1nnc(-c2ccccc2)n1C)c1c(N)n(Cc2ccccc2)c(=O)[nH]c1=O` gave ALDH1A1 inh -3%, Sfp PPTase inh 15%, JMJD2E inh 6%, LMNA splice mod -12%, miR-21 act -3% and G9a block 10µM*.
For CCc1ccc2c(c1)c1nc(C)sc1n2CC the results were ALDH1A1 inh 32µM*, Sfp PPTase inh 28µM*, JMJD2E inh -14%, LMNA splice mod inconclusive, miR-21 act -20% and G9a block inconclusive.
Screening CC(=O)Nc1cccc(-c2csc(Nc3ccccn3)n2)c1 returned ALDH1A1 inh -11%, Sfp PPTase inh 89µM*, JMJD2E inh -4%, LMNA splice mod -18%, miR-21 act 2% and G9a block 16%[0.0925 µM].
For Cc1cc(C)c(S(=O)(=O)N2CCN(C(=O)C(C)Cn3cncn3)CC2)c(C)c1 (stereo not given) the results were Sfp PPTase inh 6%, miR-21 act 7% and G9a block 21%.
For O=C(NNc1c([N+](=O)[O-])cc(C(F)(F)F)cc1[N+](=O)[O-])c1ccco1 the results were Sfp PPTase inh -6%, miR-21 act 25% and G9a block inconclusive.
For Cc1cc(/C=C(/C#N)C(=O)O)c(C)n1-c1cccc2ccccc12 the results were Sfp PPTase inh -1%, miR-21 act -17% and G9a block 7%[2.33 µM].
CCc1cccc(NC(=O)Cn2nc3c4cc(F)ccc4n(Cc4cccc(C)c4)cc-3c2=O)c1 was read as miR-21 act -1% and G9a block 5%[59 µM].
For CCOC(=O)C(=NCCOC)NNc1cc(Cl)ccc1Cl the results were ALDH1A1 inh inconclusive, Sfp PPTase inh -28%, JMJD2E inh 2%, LMNA splice mod -1%, miR-21 act -4% and G9a block 40µM*.
For CC[C@H](C)/C=C(C)/C=C/C(=O)Cc1cc(O)c(C)c(O)c1C=O the results were Sfp PPTase inh 89µM*, JMJD2E inh inconclusive, miR-21 act 3% and G9a block inconclusive.
Screening CCC(c1nnnn1CCOC)N(Cc1cc2cc(C)c(C)cc2[nH]c1=O)CC1CCCO1 (stereo not given) returned ALDH1A1 inh -16%, Sfp PPTase inh inconclusive, JMJD2E inh inconclusive, LMNA splice mod 12%, miR-21 act -3% and G9a block inconclusive.
Screening CCCc1[nH]n(-c2ccc([N+](=O)[O-])cc2)c(=O)c1C=NCCc1ccc(OC)c(OC)c1 returned ALDH1A1 inh 1.8µM*, Sfp PPTase inh inconclusive, JMJD2E inh 0%, miR-21 act 1% and G9a block inconclusive.
CCN(CC)c1ccc(NC(=O)COC(=O)COc2ccccc2[N+](=O)[O-])cc1 was read as ALDH1A1 inh inconclusive, Sfp PPTase inh -3%, JMJD2E inh -1%, LMNA splice mod -9%, miR-21 act -1% and G9a block 7.1µM*.
CC(=O)C1=C(O)C(=O)N(Cc2ccccc2)C1c1ccc(Cl)cc1 (stereo not given) was read as Sfp PPTase inh 11%, miR-21 act 0% and G9a block -25%.
Screening O=C(c1ccc(Cl)c([N+](=O)[O-])c1)N1CCN(c2ccccn2)CC1 returned ALDH1A1 inh 10µM*, Sfp PPTase inh 13%, JMJD2E inh 20%, LMNA splice mod 2%, miR-21 act -4% and G9a block -13%[59 µM].
For O=c1/c(=C\c2cccnc2)sc2nc3ccccc3n12 the results were ALDH1A1 inh 2%, Sfp PPTase inh 8%, JMJD2E inh -2%, LMNA splice mod -3%, miR-21 act -45% and G9a block -3%[12.7 µM].
`CN(C)CCC#CC(O)(c1ccccc1)c1ccccc1` gave ALDH1A1 inh 25µM*, Sfp PPTase inh 4%, JMJD2E inh 5%, LMNA splice mod -6%, miR-21 act -9% and G9a block 29%[59 µM].
For Cc1ccc(F)c(Oc2cc(NN3CCCCC3)c([N+](=O)[O-])cc2[N+](=O)[O-])c1 the results were Sfp PPTase inh 3% and miR-21 act -2%.
`Cc1ccccc1CNCc1ccc2c(c1)OCO2` gave Sfp PPTase inh inconclusive, miR-21 act -3% and G9a block 28µM*.
Screening CCOc1cc(C(c2c(C)[nH][nH]c2=O)c2c(C)[nH][nH]c2=O)ccc1OC(=O)c1cccc([N+](=O)[O-])c1 returned ALDH1A1 inh -2%, Sfp PPTase inh 1%, JMJD2E inh -24%, LMNA splice mod 4%, miR-21 act 5% and G9a block 3.5µM*.
